According to PubChem BioAssay AID1159580 (chemical genetic matrix, 2015):
About 2,000 (36%) of roughly 5,500 compounds were called active. Another 18% or so got no clear call; they are omitted. Rule as the data show it: active = normalized growth mostly below about 0.91 (no sharp cut-off); inconclusive = no clear call, values can overlap the other calls; inactive = mostly above about 0.92. Some of the results follow.

Assay: chemical genetic growth profiling, strain panel (AID 1159580);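 also: tested at 20 µM; growth read once vehicle control cultures reached saturation at 30 °C; 1 = growth at the plate median or of vehicle wells; lower values mean less growth of the strain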
Conditions: S. cerevisiae deletion strains, growth OD

Measured: normalized growth

CCCCCC(O)CCCC(=O)O (centres undefined)
inactive: locus YAL040C, strain CLN3, stronger effect = lower value 1.02 | locus YCL061C, strain MRC1 (second series), stronger effect = lower value 1.01 | locus YDR363W, strain ESC2, stronger effect = lower value 1.01 | locus YER002W, strain NOP16, stronger effect = lower value 1.03 | locus YJR075W, strain HOC1, stronger effect = lower value 1.02 | locus YNL175C, strain NOP13, stronger effect = lower value 1.02 | locus YNL197C, strain WHI3, stronger effect = lower value 1.05 | locus YNL224C, strain SQS1, stronger effect = lower value 0.991 | locus YOR083W, strain WHI5 (second series), stronger effect = lower value 1.06
